The target in assay [1] is Nuclear receptor coactivator 3 (Homo sapiens) (UniProt Q9Y6Q9). Nature of the assay: NCOA3 GAL4-fusion reporter inhibition – cell-based, luminescence, quadruplicate, confirmation (AID 588792;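 active means mean inhibition over 43.08%, the solvent-only control mean plus 3 SD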;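 further: 0% = DMSO treated cells and 100% = gossypol at 36 µM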). As to conditions: HEK293 GAL4-SRC3 luciferase reporter, at 3.6 µM, stronger effect = higher value.
In assay [2] the test system is transactivating tegument protein VP16 (Human herpesvirus 1), Gal4-VP16 luciferase reporter. Nature of the assay: repression of VP16-driven luciferase reporter – cell-based, luminescence, high throughput, counter-screen for SRC3 inhibitor project (AID 588794; in the data active means inhibition above about 30%). As to conditions: mammalian cells, at 3.6 µM, stronger effect = higher value.
In assay [3] the target is Nuclear receptor coactivator 1 (Homo sapiens) (UniProt Q15788). Nature of the assay: NCOA1 GAL4-fusion reporter inhibition – cell-based, luminescence, quadruplicate, confirmation (AID 588820;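 active means mean inhibition above 46.68%, the untreated control wells mean plus 3 SD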;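 further: 0% = DMSO wells and 100% = gossypol 36 µM treated wells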). Conditions: HEK293 GAL4-SRC1 luciferase reporter, at 3.6 µM, stronger effect = higher value.
Assay [4] can be described thus: repression of VP16-driven luciferase reporter – cell-based, luminescence, high throughput, counter-screen for SRC1 inhibitor project (AID 588824). As to conditions: cell-based VP16 transactivation luciferase luminescence; at 3.6 µM; stronger effect = higher value.
A short description of assay [5]: StAR promoter reporter inhibitors, counter-screen for LRH-1 inverse agonist project, cell-based, luminescence, high throughput (AID 651611; in the data active means inhibition above about 28%). Conditions: StAR promoter luciferase reporter counterscreen, at 3.6 µM, stronger effect = higher value.
In assay [6] the target is Nuclear receptor subfamily 5 group A member 2 (Homo sapiens) (UniProt O00482). Description: NR5A2 activity suppression in reporter cells – cell-based, luminescence, confirmation (AID 651613; in the data active means inhibition above about 42%;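 further: HEK293T cells co-transfected with LRH-1 and StAR promoter luciferase reporter; 0% = vehicle wells and 100% = parental cells lacking receptor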). As to conditions: cell-based LRH-1 luciferase reporter, inverse agonism; at 3.6 µM; stronger effect = higher value.
Sequence of Nuclear receptor subfamily 5 group A member 2 (Homo sapiens) (O00482 whole entry, looked up): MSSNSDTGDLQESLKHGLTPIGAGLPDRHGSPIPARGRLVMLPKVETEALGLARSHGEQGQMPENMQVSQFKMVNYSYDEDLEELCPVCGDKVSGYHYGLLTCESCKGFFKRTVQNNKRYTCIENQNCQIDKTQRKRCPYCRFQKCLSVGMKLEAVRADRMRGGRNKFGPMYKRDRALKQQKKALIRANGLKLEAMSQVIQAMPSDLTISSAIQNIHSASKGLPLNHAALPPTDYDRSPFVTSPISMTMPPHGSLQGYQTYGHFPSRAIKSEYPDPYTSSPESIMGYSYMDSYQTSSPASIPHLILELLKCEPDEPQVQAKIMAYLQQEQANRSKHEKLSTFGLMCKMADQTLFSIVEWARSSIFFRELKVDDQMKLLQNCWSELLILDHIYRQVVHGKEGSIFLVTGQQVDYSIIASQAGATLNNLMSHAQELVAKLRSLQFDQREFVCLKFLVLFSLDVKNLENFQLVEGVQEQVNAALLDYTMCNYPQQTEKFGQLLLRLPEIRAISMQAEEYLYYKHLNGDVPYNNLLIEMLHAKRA
In assay [7] the target is Steroidogenic factor 1 (Homo sapiens) (UniProt Q13285). Description: inverse agonism at SF1 nuclear receptor – cell-based, luminescence, high throughput, counter-screen for LRH-1 inverse agonist project (AID 651614; in the data active means inhibition above about 44%;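 further: cells cotransfected with StAR promoter reporter and SF1 expression vector; 0% = vehicle on cells with receptor and 100% = vehicle on cells lacking receptor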). As to conditions: cell-based SF1 luciferase reporter, at 3.6 µM, stronger effect = higher value.
Sequence of Steroidogenic factor 1 (Homo sapiens) (Q13285 whole entry, looked up, the tested form may be a part): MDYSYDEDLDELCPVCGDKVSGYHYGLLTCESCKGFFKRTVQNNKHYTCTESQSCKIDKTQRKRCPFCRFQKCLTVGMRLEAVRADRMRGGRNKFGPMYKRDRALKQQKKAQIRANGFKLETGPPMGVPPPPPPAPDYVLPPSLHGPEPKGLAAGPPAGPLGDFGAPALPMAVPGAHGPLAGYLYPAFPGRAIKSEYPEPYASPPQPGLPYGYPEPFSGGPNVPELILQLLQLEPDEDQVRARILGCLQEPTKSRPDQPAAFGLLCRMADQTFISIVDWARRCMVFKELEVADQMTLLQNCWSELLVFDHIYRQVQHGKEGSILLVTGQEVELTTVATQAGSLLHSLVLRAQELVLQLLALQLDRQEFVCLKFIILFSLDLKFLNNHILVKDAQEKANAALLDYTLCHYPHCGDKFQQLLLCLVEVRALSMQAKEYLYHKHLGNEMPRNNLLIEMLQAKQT
A short description of assay [8]: compounds suppressing VP16-driven luciferase signal – cell-based, luminescence, high throughput, counter-screen for LRH-1 inverse agonist project (AID 651615; in the data active means inhibition above about 33%). Conditions: Gal4-VP16 luciferase reporter cells, at 3.6 µM, stronger effect = higher value.
The test system of assay [9] is transactivating tegument protein VP16 (Human herpesvirus 1). Nature of the assay: compounds suppressing VP16-driven luciferase signal – cell-based, luminescence, single concentration, counter-screen for SRC2 inhibitor project (AID 652007; in the data active means inhibition above about 36%). Conditions: cell-based VP16 transactivation luciferase reporter, at 8.9 µM, stronger effect = higher value.
For assay [10], the target named is Nuclear receptor coactivator 2 (Homo sapiens) (UniProt Q15596). Nature of the assay: inhibition of GAL4-SRC2 driven luciferase expression – cell-based, luminescence, HEK293, triplicate, confirmation (AID 652008;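 active means mean inhibition above 46.5%, the solvent-only control mean plus 3 SD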;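 further: 0% = DMSO-treated cells and 100% = Gossypol at 36 µM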). As to conditions: HEK293 GAL4-SRC2 luciferase reporter, at 8.9 µM, stronger effect = higher value.
Sequence of Nuclear receptor coactivator 2 (Homo sapiens) (Q15596 whole entry, looked up, the tested form may be a part): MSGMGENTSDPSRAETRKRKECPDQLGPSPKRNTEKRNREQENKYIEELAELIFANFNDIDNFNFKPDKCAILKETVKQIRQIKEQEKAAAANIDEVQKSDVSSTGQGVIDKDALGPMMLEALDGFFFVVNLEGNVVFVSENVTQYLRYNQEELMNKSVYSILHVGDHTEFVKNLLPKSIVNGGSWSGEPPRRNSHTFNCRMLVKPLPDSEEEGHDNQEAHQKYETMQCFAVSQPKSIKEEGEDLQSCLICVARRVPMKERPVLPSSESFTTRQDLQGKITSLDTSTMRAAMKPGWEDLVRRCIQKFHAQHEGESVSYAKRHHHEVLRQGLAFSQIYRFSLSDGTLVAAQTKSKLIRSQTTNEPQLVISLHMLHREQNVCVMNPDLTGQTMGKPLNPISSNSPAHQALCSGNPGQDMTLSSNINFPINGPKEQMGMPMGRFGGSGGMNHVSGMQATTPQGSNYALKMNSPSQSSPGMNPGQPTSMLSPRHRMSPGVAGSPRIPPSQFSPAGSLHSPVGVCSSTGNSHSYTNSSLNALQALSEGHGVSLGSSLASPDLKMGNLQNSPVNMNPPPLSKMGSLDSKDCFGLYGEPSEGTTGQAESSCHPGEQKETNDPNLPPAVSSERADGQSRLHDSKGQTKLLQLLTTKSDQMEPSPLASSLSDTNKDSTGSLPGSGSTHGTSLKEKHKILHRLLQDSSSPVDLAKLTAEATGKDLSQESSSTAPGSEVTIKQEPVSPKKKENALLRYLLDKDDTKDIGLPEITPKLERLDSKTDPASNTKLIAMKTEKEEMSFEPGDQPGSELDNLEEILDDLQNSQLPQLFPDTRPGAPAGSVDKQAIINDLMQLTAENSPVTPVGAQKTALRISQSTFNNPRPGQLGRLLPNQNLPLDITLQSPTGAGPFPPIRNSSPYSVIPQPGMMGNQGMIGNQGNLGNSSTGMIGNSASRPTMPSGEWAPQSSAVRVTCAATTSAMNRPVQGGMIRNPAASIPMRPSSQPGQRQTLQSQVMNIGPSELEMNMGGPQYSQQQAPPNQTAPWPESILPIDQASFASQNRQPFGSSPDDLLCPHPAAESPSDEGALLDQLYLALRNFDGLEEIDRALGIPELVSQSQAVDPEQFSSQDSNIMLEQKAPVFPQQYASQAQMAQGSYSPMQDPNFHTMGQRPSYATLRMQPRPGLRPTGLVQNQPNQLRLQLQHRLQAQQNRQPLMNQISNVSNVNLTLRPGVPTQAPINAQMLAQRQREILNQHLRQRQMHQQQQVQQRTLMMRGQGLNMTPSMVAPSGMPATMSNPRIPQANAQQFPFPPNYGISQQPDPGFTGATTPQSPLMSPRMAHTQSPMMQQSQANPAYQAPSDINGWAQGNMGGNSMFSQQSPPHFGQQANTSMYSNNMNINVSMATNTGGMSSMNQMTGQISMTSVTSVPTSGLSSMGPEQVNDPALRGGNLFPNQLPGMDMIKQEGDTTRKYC

Each structure is given as a SMILES string. Unmarked numbers belong to inactive results. The source made the active and inactive calls. Unless noted, no stated cut-off is given here; in the data, active means inhibition above about 25%; inactive means the rest.

The values that follow come from PubChem BioAssay.

Sequence of Nuclear receptor coactivator 3 (Homo sapiens) (Q9Y6Q9 whole entry, looked up, the tested form may be a part): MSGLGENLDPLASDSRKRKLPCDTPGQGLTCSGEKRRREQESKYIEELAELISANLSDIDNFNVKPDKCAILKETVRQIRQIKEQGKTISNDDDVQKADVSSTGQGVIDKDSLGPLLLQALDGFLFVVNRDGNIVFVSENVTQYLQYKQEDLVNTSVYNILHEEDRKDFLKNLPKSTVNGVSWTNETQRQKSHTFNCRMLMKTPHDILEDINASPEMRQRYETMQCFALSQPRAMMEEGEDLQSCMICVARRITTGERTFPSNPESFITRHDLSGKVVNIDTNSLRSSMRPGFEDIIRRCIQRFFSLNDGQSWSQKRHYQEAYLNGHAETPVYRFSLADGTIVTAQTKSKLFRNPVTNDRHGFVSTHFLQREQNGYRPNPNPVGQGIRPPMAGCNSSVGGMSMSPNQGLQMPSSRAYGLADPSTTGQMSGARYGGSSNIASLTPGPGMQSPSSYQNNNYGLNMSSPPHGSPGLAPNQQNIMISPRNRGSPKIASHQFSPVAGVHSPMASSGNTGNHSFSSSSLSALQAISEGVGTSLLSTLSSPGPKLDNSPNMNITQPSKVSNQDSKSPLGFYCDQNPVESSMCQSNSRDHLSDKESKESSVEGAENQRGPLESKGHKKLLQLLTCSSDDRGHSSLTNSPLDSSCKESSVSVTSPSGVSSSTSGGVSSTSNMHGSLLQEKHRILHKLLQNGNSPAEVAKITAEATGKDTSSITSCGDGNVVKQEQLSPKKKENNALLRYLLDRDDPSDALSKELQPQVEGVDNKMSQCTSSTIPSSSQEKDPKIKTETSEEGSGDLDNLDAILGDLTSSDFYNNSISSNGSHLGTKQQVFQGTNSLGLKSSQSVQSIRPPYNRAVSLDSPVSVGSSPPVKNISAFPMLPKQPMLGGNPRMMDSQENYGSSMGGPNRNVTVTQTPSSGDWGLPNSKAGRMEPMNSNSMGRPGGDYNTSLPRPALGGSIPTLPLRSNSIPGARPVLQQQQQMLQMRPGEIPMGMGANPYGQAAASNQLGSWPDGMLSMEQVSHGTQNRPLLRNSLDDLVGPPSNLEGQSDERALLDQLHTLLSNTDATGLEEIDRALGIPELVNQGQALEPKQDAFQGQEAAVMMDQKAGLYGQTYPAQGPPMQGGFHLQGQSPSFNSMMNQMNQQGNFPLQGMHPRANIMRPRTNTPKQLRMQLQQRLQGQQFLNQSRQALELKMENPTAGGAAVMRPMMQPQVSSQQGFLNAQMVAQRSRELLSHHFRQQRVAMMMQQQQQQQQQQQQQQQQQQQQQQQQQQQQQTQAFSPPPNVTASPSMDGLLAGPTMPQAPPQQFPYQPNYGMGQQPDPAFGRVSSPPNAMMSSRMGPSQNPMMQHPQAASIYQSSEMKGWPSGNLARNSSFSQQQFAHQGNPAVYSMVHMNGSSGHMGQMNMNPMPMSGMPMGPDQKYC

Turning to `CCN1/C(=C/c2sc(-c3ccccc3C)c[n+]2C)Sc2ccccc21`, the inhibition was 76.8% (active) in [1]; 86% (active) in assay [2]; 61.9% (active) in assay [3]; 82.8% (active) in assay [4]; 74.7% (active) in assay [5]; 105% (active) in [6]. Further, the inhibition is 94.7% (active) in [7], 89.2% (active) in [8], 44.1% (active) in assay [9] and 34.1% in [10].
With `O=C(CN1C(=O)c2ccccc2S1(=O)=O)c1ccc2c(c1)OCCCO2`, the inhibition in assay [1] is 93.3% (active); in assay [2], 92.4% (active); in [3], 82.5% (active); in assay [4] it was 91.8% (active); in [5], 91% (active); in assay [6], 99.8% (active). Further, the inhibition in assay [7] is 92.4% (active); in assay [8], 90.3% (active); in [9], 94.4% (active); in [10], 98% (active).
In the case of `O=C(CCC1CCCC1)Nc1ccc(C(=O)NCc2cccnc2)cc1`, the inhibition in assay [1] was 88.5% (active); in assay [2] it was 43.3% (active); in assay [3], 62.4% (active); in assay [4], 24.4%; in [5] it was 88% (active); in [6], 98.7% (active). For the same compound, the inhibition was 94.8% (active) in assay [7], 66.9% (active) in [8], -5.72% in [9] and 48.6% (active) in assay [10].
With `Cc1ccc(C(=O)O/N=C(\N)c2ccccn2)c(Cl)c1`, the inhibition in [1] was 28.7%; in [2], 11.1%; in assay [3] it was -47.4%; in [4] it was -23.7%; in [5], -22.8%; in [6], -86.9%. Moreover, the inhibition in assay [7] was 4.43%; in [8], -54.1%; in [9], 50.6% (active); in assay [10] it was 70.8% (active).
In the case of `O=c1cnnc(N/N=C/c2ccccn2)[nH]1`, the inhibition in assay [1] is 81.9% (active); in assay [2], 68.9% (active); in assay [3], 76% (active); in assay [4], 54.8% (active); in assay [5], 87.7% (active); in [6], 103% (active). Further, the inhibition in assay [7] was 83.3% (active); in [8], 65.3% (active); in [9], -24.3%; in [10], 26.5%.
On to `O=C(NN=Cc1c(O)ccc2ccccc12)c1ccncc1`, for which the inhibition in [1] was 77% (active); in [2] it was 70.6% (active); in assay [3], 65.6% (active); in assay [4], 65.3% (active); in assay [5], 87.4% (active); in assay [6], 104% (active). Also, the inhibition in assay [7] was 89.8% (active); in [8], 77.4% (active); in assay [9], -16.9%; in assay [10], 38%.
For `O=C(O)c1ccc(N/N=C/c2ccc3nccnc3c2)cc1`, the inhibition in assay [1] is 17.8%; in assay [2], 10.9%; in assay [3], -44.9%; in [4], 10.3%; in [5] it was 48.4% (active); in assay [6], 21.4%. The inhibition in [7] is 61% (active); in assay [8] it was 14.8%; in [9], 42.2% (active); in [10] it was 75.5% (active).
For `COc1ccc(CC2C(=O)NC(C)C(=O)N(C)C3Cc4ccc(cc4)Oc4cc(ccc4O)CC(C(=O)NC(C)C(=O)NC(C)C(=O)N2C)N(C)C3=O)cc1` (stereo not given), the inhibition in assay [1] is 97.6% (active); in assay [2], 96.4% (active); in assay [3] it was 90.6% (active); in assay [4], 95% (active); in assay [5], 96% (active); in [6], 110% (active). Also, the inhibition in [7] was 98.6% (active); in assay [8], 97.2% (active); in [9], 82.2% (active); in [10], 76.9% (active).
On to `COc1cccc(/C=N/NC(=O)c2c(-c3ccccc3)noc2C)c1O`, for which the inhibition in assay [1] is 38.4%; in assay [2] it was 37.1% (active); in assay [3] it was 24.8%; in [4] it was 34.6% (active); in assay [5], 68.8% (active); in assay [6], 52.1% (active). The inhibition in [7] was 64.6% (active); in assay [8], 67.5% (active); in assay [9], 2.72%; in assay [10], 33.1%.
For `Clc1ccc(-n2ncc3c(NCCN4CCOCC4)ncnc32)cc1`, the inhibition in assay [1] was 37.8%; in assay [2] it was -3.35%; in assay [3] it was 3.19%; in assay [4], -21.6%; in assay [5] it was 28.4% (active); in [6], -30.3%. The inhibition in assay [7] was 33.4%; in assay [8], -23.4%; in assay [9], 36.7% (active); in assay [10], 58.9% (active).
As for `O=C(OC(c1ccccc1)c1nccc2ccccc12)c1ccccc1` (stereo not given), the inhibition is 57.4% (active) in [1]; 42.8% (active) in assay [2]; 26.3% in [3]; 21.7% in assay [4]; 43.4% (active) in assay [5]; -16.8% in assay [6]. The inhibition in assay [7] was 45.4% (active); in [8], -4.96%; in assay [9] it was 30.1%; in assay [10], 67.6% (active).
Take `CC1CC(C)C(=NNC(N)=O)C(C(O)CC2CCC(=O)NC2=O)C1` (stereo not given): the inhibition is 9.15% in assay [1]; 11.3% in assay [2]; 33.6% in assay [3]; 7.8% in assay [4]; 63.1% (active) in assay [5]; 76.7% (active) in assay [6]. For the same compound, the inhibition was 75.8% (active) in assay [7], 30% in assay [8], 8% in [9] and -0.31% in [10].
